Laboratory results as given in ChEMBL document CHEMBL1961873, “Compounds: GSK PKIS; Assays: Nanosyn kinase panel” (2012).

Experiments:
[1] = target: Death-associated protein kinase 1 (Homo sapiens) (UniProt P53355); conditions: at 1 µM;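 note: each value is a mean inhibition figure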
[2] = target: T1, Serine/threonine-protein kinase DCLK2 (Homo sapiens) (UniProt Q8N568); conditions: at 0.1 µM
T1 sequence (whole entry): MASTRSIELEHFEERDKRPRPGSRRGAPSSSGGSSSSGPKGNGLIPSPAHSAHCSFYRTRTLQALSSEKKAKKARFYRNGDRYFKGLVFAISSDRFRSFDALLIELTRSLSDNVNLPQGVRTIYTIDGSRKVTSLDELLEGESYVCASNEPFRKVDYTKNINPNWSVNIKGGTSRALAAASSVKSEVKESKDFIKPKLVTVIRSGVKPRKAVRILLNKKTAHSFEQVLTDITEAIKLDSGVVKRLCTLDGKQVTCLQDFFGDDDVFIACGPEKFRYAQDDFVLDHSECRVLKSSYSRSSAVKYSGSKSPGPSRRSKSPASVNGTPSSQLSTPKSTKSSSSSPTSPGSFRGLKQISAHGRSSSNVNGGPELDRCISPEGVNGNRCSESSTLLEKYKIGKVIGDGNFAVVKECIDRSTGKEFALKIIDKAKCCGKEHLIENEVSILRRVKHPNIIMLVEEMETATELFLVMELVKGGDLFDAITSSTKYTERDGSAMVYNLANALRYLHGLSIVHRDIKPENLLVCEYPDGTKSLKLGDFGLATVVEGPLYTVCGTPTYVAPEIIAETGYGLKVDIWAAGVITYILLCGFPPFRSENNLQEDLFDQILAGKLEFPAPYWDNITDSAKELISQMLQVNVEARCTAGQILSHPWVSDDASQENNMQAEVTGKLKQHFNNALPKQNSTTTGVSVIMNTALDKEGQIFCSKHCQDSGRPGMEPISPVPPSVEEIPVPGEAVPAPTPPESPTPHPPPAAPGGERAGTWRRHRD

[3] = target: T1, Serine/threonine-protein kinase DCLK2 (Homo sapiens); conditions: at 1 µM
[4] = target: MAP kinase-activated protein kinase 2 (Homo sapiens) (UniProt P49137); conditions: at 0.1 µM
MAP kinase-activated protein kinase 2 (Homo sapiens), sequence (P49137 whole entry, looked up): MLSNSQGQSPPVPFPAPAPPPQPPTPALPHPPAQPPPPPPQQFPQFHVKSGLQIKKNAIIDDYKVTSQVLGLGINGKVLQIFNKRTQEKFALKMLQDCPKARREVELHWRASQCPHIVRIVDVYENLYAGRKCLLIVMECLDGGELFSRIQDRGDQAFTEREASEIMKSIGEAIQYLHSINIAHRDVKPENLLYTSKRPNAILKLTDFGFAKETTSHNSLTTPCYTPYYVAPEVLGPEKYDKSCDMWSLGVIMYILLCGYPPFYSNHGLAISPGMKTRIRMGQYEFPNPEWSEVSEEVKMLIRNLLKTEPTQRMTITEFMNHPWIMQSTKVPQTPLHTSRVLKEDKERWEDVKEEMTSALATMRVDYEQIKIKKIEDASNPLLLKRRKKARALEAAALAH

[5] = target: MAP kinase-activated protein kinase 2 (Homo sapiens) (UniProt P49137); conditions: at 1 µM
[6] = target: MAP kinase-activated protein kinase 3 (Homo sapiens) (UniProt Q16644); conditions: at 0.1 µM
MAP kinase-activated protein kinase 3 (Homo sapiens), sequence (Q16644 whole entry, looked up): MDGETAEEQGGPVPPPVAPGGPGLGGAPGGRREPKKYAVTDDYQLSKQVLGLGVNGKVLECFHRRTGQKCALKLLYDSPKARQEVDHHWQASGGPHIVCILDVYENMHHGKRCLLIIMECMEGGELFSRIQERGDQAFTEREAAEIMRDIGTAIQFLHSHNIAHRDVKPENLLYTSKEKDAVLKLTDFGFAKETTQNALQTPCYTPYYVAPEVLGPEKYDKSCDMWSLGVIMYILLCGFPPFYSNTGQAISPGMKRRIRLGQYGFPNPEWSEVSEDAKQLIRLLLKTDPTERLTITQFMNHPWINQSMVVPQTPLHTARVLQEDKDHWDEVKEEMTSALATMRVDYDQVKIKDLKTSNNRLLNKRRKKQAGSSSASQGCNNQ

[7] = target: MAP kinase-activated protein kinase 3 (Homo sapiens) (UniProt Q16644); conditions: at 1 µM
[8] = target: Serine/threonine-protein kinase MARK1 (Homo sapiens) (UniProt Q9P0L2); conditions: at 0.1 µM
Serine/threonine-protein kinase MARK1 (Homo sapiens), sequence (Q9P0L2 whole entry, looked up): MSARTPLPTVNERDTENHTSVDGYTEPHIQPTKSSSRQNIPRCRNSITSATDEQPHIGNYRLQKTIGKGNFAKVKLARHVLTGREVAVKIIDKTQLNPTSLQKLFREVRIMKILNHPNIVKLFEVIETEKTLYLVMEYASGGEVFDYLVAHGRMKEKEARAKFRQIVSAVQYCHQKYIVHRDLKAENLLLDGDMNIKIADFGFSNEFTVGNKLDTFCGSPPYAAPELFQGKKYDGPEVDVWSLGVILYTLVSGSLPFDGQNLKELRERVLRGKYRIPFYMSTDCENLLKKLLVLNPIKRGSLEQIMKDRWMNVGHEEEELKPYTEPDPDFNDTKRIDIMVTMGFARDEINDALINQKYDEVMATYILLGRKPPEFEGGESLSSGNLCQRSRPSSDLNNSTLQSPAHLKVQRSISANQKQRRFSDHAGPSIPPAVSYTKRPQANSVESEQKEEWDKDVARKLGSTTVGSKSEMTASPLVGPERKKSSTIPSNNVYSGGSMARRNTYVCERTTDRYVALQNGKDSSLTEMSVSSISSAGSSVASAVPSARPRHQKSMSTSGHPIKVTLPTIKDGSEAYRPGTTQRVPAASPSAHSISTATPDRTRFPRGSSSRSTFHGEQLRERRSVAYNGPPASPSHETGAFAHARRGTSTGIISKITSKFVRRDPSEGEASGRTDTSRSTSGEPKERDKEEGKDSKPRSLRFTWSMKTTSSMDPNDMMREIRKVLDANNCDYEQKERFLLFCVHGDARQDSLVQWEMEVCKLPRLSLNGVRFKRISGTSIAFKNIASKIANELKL

[9] = target: Serine/threonine-protein kinase MARK1 (Homo sapiens) (UniProt Q9P0L2); conditions: at 1 µM
[10] = target: MAP/microtubule affinity-regulating kinase 3 (Homo sapiens) (UniProt P27448); conditions: at 0.1 µM;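 note: mean percent inhibition of MARK3 kinase activity, measured within the GSK PKIS screening panel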
MAP/microtubule affinity-regulating kinase 3 (Homo sapiens), sequence (P27448 whole entry, looked up): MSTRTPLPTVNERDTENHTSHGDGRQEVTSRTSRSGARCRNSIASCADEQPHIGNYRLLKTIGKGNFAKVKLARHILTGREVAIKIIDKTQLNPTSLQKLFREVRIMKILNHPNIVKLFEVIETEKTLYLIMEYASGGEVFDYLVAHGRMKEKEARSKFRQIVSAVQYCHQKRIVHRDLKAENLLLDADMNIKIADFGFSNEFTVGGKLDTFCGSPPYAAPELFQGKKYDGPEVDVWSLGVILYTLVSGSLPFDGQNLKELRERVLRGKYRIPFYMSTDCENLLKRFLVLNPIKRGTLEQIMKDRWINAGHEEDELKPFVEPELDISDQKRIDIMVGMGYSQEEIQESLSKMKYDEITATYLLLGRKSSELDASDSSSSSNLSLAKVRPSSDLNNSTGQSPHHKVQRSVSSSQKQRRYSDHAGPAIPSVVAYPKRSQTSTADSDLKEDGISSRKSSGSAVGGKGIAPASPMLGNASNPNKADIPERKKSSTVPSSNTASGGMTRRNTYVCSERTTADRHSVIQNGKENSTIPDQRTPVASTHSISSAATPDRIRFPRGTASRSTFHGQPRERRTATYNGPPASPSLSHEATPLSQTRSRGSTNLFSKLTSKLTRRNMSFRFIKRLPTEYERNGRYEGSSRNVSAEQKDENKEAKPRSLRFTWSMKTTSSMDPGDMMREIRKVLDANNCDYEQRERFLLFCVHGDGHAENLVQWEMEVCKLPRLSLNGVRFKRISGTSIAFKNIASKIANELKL

Death-associated protein kinase 1 (Homo sapiens), sequence (P53355 whole entry, looked up): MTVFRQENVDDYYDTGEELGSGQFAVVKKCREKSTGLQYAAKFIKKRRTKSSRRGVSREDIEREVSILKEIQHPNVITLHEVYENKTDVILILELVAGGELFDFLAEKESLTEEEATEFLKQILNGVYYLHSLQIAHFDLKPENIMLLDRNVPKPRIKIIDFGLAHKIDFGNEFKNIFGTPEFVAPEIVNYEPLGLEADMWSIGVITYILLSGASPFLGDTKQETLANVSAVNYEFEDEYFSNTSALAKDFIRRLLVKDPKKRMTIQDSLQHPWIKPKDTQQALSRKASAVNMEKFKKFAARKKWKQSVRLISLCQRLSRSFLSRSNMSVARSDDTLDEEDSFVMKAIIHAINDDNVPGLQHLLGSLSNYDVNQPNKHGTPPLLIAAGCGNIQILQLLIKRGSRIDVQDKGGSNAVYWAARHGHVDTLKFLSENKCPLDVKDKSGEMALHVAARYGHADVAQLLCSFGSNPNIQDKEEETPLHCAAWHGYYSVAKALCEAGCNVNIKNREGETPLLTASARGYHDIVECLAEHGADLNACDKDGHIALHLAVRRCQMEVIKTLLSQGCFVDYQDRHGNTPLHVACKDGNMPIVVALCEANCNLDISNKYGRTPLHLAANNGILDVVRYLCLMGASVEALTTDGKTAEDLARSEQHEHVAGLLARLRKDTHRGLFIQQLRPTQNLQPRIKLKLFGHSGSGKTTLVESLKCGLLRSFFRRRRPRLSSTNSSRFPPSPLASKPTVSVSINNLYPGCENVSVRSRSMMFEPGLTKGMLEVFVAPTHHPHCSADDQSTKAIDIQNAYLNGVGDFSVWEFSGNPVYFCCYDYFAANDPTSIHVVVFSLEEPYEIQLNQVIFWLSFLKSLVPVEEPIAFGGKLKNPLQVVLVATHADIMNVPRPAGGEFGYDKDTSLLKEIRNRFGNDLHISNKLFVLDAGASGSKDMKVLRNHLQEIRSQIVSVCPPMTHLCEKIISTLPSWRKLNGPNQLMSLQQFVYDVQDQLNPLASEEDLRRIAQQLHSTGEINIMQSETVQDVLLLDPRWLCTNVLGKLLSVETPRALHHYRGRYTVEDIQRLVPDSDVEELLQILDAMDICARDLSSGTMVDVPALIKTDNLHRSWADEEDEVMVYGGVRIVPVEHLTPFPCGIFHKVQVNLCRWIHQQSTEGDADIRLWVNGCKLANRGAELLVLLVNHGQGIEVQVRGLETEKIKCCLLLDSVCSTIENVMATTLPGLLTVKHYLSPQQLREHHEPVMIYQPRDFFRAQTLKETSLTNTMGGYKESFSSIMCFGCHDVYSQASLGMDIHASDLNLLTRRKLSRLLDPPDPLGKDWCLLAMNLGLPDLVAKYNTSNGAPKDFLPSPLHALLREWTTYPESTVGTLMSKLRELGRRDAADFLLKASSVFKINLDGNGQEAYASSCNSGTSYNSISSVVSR

SMILES	inhibition [1] [%]	inhibition [2] [%]	inhibition [3] [%]	inhibition [4] [%]	inhibition [5] [%]	inhibition [6] [%]	inhibition [7] [%]	inhibition [8] [%]	inhibition [9] [%]	inhibition [10] [%]
Cc1ccc(O)cc1Nc1ccnc2cc(-c3ccccn3)ccc12	5.29	1.56	2.1	1.91	1.68	7.63	19.4	4.13	6.28	4.39
COc1cc(/C=N/Nc2ncnc3[nH]ncc23)ccc1O	4.2	1.49	1.35	2.01	2.3	2.87	4	7.13	35.7	7.13
FC(F)(F)c1cccc(-c2nn3ncccc3c2-c2ccnc(Nc3ccc4c(c3)OCCO4)n2)c1	4.46	0.29	-0.51	0.54	0.88	12.3	31.9	2.64	3.63	2.14
Fc1ccc(-c2cc(-c3c[nH]nc3-c3ccccn3)ccn2)cc1	3.05	1.09	-1.86	2.53	2.72	7.67	18.4	4.11	3.39	2.52
Nc1ncc(-c2cccc(S(N)(=O)=O)c2)c2scc(-c3ccc(F)c(Cl)c3)c12	3.2	0.41	0.61	1.76	1.12	6	15.7	3.57	5.62	-0.65
c1ccc(COc2ccc(Nc3ncnc4ccc(-c5ccco5)cc34)cc2)cc1	0.73	-0.98	-0.08	2.44	0.12	1.07	-0.28	0.18	1.8	0.1
c1cc(-c2cnn3nc(N4CCOCC4)ccc23)nc(NC2CC2)n1	3.38	-0.25	-2.52	1.29	1.97	5.27	6.31	3.55	10.3	4.76
CC(C)(CO)CNC(=O)c1ccc2c(c1)/C(=N/Nc1ccc(S(N)(=O)=O)cc1)C(=O)N2	0.07	0.04	1.76	-0.45	-1.03	2.49	2.07	10.3	52.5	5.88
CN1CCC(n2cnc(-c3ccc(F)cc3)c2-c2ccnc(Nc3ccccc3)n2)CC1	2.54	0.09	-4.09	1	0.41	34.8	36.9	1.99	4.86	3.17
Clc1ccc(-c2nn3ncccc3c2-c2ccnc(Nc3ccccc3)n2)cc1	-0.24	1.9	6.65	0.42	-0.09	22.4	32.1	1.31	0.37	-2.23
CCn1c(-c2nonc2N)nc2cnc(Oc3cccc(NC(=O)c4ccc(N(C)C)cc4)c3)cc21	0.59	0.41	0.72	1.12	0.16	2.53	2.85	2.53	10.8	2.76
CC1=C(C(=O)Nc2cc(Cl)c3[nH]ncc3c2)C(c2ccc(C(F)(F)F)cc2)CC(=O)N1 (stereo not given)	10	3.55	2.36	4.51	4.3	9.27	9.12	3.77	6.87	3.36
CS(=O)(=O)CCNCc1ccc(-c2ccc3ncnc(Nc4ccc(OCc5ccccc5)c(C(F)(F)F)c4)c3c2)o1	10.9	7.37	2.23	4.99	3.73	8.97	10.7	2.72	4.11	3.87
COc1cc2ncn(-c3cc(OCc4ccccc4C(F)(F)F)c(C(=O)N(C)C)s3)c2cc1OC	-1.63	-2.64	3.14	-0.07	-0.4	-1.65	0.87	0.44	1.45	0.15
CN1CCC(n2cnc(-c3ccc(F)cc3)c2-c2ccnc(N)n2)CC1	2.09	0.59	1.94	0.99	0.33	17.1	33.5	1.8	6.88	0.93
CCN(CC)S(=O)(=O)c1ccc(OC)c(Nc2ncc(-c3ccccc3)o2)c1	4.29	2.03	3.38	2.65	1.48	1.95	-0.47	1.44	2.58	-0.45
CCN1CCC(CC(=O)Nc2n[nH]c3nnc(-c4cccc(F)c4F)cc23)CC1	3.28	-0.85	1.18	1.15	0.52	1.74	0.62	1.89	2.48	2.14
